This is an account of results in ChEMBL document CHEMBL2218924, “A broad activity screen in support of a chemogenomic map for kinase signalling research and drug discovery” (Biochem J, 2013).

The target of assay [1] is Ribosomal protein S6 kinase beta-1 (Homo sapiens) (UniProt P23443). The following applies: at 1 µM.
Assay [2] has the same target. The conditions noted are these: at 10 µM.
The target in assay [3] is T1, Serine/threonine-protein kinase NLK (Homo sapiens) (UniProt Q9UBE8).
T1 sequence (whole entry): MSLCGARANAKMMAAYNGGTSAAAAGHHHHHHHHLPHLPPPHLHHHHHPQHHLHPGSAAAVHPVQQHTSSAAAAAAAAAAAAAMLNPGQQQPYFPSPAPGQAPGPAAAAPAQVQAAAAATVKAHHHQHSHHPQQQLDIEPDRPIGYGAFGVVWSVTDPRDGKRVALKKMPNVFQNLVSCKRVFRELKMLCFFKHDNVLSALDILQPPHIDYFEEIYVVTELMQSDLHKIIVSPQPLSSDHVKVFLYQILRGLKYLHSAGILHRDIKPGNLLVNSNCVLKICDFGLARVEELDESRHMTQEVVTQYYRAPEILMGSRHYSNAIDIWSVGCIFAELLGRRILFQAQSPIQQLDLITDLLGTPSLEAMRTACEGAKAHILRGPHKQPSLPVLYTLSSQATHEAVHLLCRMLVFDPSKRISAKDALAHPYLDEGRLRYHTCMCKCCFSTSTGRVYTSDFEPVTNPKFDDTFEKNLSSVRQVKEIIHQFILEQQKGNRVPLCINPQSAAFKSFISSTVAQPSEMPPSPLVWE
The following applies: at 1 µM.

Assay [4] has as its target T1, Serine/threonine-protein kinase NLK (Homo sapiens). The following applies: at 10 µM.
For assay [5], the target named is Serine/threonine-protein kinase PAK 2 (Homo sapiens) (UniProt Q13177). The conditions noted are these: at 1 µM.
Sequence of Serine/threonine-protein kinase PAK 2 (Homo sapiens) (Q13177 whole entry): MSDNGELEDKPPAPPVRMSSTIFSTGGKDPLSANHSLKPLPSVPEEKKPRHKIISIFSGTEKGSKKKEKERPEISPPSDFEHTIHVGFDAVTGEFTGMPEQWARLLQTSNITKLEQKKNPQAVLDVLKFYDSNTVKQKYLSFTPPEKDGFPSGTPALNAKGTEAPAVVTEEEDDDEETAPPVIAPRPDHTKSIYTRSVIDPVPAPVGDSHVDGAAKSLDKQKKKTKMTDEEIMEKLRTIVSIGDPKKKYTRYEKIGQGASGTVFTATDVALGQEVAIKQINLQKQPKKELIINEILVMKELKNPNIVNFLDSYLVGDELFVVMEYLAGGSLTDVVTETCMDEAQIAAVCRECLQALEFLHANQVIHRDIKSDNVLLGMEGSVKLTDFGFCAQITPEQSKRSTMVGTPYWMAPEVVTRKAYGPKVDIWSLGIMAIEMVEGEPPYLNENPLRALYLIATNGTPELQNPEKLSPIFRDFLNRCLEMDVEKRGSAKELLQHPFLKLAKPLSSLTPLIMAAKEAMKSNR
For assay [6] the target is unchanged. The conditions noted are these: at 10 µM.
The target in assay [7] is Serine/threonine-protein kinase PAK 4 (Homo sapiens) (UniProt O96013). The following applies: at 1 µM.
Assay [8] shares this target. The following applies: at 10 µM.
The target in assay [9] is Serine/threonine-protein kinase PAK 5 (Homo sapiens) (UniProt Q9P286). The conditions noted are these: at 1 µM.
The target is the same in assay [10]. The conditions noted are these: at 10 µM.
Assay [11] has as its target Serine/threonine-protein kinase PAK 6 (Homo sapiens) (UniProt Q9NQU5). The following applies: at 1 µM.
The target is the same in assay [12]. The conditions noted are these: at 10 µM.
For assay [13], the target named is PAS domain-containing serine/threonine-protein kinase (Homo sapiens) (UniProt Q96RG2). The conditions noted are these: at 10 µM.
Sequence of PAS domain-containing serine/threonine-protein kinase (Homo sapiens) (Q96RG2 whole entry, the tested form may be a part): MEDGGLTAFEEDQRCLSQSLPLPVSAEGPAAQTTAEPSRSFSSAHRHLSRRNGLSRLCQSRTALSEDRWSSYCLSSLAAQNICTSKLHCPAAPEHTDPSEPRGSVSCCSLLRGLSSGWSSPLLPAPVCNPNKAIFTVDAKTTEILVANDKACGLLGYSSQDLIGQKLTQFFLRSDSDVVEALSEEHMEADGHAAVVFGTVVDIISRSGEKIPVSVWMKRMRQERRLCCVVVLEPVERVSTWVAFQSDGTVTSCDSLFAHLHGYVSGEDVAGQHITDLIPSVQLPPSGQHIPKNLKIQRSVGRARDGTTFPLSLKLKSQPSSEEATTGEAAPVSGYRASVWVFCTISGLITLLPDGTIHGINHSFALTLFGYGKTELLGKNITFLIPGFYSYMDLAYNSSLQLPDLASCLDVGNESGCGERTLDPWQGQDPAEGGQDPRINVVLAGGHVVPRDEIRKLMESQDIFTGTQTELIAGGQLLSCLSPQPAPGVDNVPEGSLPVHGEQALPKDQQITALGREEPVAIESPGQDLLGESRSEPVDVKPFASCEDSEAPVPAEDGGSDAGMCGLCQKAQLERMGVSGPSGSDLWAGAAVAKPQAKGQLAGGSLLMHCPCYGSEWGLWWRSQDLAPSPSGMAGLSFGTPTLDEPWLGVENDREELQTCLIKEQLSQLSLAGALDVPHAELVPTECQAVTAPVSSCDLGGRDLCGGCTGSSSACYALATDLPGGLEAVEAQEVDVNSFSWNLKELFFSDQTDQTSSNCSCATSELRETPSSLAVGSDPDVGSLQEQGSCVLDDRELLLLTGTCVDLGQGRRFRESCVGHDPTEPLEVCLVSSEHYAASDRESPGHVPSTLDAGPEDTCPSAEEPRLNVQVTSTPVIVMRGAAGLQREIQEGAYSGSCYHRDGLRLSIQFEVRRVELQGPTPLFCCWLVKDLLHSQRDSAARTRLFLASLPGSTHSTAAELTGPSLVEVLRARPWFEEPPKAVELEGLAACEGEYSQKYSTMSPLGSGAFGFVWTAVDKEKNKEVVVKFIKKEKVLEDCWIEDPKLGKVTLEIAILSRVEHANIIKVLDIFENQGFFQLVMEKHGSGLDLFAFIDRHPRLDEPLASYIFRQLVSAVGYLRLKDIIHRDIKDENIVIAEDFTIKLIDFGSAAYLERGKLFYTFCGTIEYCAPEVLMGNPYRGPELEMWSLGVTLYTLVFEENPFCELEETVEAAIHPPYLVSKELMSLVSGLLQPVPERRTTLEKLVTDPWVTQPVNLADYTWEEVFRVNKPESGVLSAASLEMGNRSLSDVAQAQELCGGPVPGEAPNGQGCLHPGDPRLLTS
For assay [14], the target named is Activated CDC42 kinase 1 (Homo sapiens) (UniProt Q07912). The following applies: at 1 µM.
Sequence of Activated CDC42 kinase 1 (Homo sapiens) (Q07912 whole entry, looked up): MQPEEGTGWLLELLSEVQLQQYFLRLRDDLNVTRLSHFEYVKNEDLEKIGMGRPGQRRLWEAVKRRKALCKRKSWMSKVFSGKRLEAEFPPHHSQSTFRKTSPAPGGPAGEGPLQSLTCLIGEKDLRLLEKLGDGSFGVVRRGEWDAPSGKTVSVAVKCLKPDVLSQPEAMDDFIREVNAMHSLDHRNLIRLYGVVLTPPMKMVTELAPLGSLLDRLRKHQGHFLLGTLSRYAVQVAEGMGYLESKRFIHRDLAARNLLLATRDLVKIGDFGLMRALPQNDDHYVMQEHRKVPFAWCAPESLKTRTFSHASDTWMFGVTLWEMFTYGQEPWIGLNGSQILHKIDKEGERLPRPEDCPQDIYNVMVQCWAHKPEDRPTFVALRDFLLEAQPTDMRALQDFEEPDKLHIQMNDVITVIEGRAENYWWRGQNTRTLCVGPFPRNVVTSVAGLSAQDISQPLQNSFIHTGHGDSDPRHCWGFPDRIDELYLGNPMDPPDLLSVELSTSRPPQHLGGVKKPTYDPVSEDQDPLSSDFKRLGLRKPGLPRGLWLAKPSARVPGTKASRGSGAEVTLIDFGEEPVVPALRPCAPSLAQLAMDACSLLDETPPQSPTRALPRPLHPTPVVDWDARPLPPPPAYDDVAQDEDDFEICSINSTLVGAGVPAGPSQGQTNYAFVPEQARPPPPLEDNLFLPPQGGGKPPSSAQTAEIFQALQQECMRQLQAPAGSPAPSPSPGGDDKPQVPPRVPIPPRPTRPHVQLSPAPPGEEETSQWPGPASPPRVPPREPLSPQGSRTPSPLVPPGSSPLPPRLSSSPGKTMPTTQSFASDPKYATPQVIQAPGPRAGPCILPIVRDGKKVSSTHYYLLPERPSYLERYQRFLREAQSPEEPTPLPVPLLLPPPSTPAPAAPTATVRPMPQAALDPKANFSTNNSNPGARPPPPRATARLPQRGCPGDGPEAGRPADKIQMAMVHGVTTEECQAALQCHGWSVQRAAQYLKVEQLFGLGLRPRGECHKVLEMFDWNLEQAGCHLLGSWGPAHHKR
For assay [15] the target is unchanged. The conditions noted are these: at 10 µM.
Assay [16] concerns the target ALK tyrosine kinase receptor (Homo sapiens) (UniProt Q9UM73). The conditions noted are these: at 1 µM.
Assay [17] has as its target Serine/threonine-protein kinase Nek6 (Homo sapiens) (UniProt Q9HC98). The following applies: at 10 µM.
For assay [18] the target is unchanged. The conditions noted are these: at 1 µM.
The target in assay [19] is Serine/threonine-protein kinase Nek7 (Homo sapiens) (UniProt Q8TDX7). The conditions noted are these: at 1 µM.
Sequence of Serine/threonine-protein kinase Nek7 (Homo sapiens) (Q8TDX7 whole entry, looked up): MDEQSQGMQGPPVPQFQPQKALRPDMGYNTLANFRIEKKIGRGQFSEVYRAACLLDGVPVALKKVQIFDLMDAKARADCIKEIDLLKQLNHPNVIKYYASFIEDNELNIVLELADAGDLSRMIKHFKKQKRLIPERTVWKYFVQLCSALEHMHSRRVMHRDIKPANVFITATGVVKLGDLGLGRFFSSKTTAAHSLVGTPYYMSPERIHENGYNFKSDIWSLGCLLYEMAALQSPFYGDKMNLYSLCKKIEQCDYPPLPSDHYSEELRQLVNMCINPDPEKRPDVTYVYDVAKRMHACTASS
Assay [20] shares this target. The following applies: at 10 µM.

Sequence of Serine/threonine-protein kinase Nek6 (Homo sapiens) (Q9HC98 whole entry): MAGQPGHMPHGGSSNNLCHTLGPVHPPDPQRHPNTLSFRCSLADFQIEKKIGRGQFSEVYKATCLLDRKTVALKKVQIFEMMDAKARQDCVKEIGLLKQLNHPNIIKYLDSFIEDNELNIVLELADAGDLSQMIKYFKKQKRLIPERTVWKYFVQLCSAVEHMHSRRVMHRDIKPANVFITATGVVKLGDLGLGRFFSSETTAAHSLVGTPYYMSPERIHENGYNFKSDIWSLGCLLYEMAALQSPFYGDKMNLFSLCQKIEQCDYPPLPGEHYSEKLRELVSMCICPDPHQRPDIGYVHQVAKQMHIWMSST
Sequence of ALK tyrosine kinase receptor (Homo sapiens) (Q9UM73 19-1620 limits assumed): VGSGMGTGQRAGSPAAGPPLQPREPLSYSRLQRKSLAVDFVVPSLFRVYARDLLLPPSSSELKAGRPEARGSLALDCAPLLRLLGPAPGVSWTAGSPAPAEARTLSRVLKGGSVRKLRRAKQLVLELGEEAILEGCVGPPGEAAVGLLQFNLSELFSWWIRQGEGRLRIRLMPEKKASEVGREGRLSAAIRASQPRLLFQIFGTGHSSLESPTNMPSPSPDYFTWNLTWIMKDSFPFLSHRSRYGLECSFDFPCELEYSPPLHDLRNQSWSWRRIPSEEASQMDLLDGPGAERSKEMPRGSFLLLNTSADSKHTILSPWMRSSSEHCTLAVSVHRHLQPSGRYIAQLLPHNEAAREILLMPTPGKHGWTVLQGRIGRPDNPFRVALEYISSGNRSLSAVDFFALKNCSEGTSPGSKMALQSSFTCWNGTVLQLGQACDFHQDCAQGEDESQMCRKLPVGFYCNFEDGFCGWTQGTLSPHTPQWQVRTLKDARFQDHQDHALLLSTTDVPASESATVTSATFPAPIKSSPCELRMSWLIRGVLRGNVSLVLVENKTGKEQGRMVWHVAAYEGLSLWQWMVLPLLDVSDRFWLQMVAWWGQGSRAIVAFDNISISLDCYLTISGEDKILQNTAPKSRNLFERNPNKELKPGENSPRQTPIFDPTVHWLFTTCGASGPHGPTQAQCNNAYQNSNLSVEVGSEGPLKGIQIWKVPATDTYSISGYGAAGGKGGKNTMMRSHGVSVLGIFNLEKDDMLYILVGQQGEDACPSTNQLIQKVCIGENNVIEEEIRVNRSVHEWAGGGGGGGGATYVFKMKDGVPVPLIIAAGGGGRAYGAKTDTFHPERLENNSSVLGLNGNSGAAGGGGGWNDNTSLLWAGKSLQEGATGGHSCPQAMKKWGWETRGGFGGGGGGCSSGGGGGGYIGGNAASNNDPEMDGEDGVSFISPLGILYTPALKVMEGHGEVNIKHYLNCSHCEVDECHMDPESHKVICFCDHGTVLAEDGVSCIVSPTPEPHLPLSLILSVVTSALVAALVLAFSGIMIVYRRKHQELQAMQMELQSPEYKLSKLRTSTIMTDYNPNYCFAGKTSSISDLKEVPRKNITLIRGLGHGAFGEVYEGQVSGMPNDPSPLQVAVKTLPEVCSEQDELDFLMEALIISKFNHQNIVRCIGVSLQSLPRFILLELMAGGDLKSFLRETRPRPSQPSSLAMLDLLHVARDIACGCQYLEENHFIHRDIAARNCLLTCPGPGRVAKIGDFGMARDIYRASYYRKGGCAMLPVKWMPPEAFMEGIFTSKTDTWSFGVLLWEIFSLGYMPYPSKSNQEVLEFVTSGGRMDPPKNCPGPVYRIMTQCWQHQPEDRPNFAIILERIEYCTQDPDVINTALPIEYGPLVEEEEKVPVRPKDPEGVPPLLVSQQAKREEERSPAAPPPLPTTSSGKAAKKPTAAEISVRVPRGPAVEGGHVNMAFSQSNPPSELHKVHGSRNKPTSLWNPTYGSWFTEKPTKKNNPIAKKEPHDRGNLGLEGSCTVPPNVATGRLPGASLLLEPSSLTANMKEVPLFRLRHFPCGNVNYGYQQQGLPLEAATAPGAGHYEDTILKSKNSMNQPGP

For the molecule `Cn1sc(=O)n(Cc2ccccc2)c1=O`, the residual activity worked out at 67% in assay [1]; 57% in assay [2]; 82% in [3]; 92% in [4]; 97% in assay [5]; 91% in [6]. Further, the residual activity in assay [7] turned out to be 94%; in assay [8], 89%; in assay [9] it was 97%; in [10] it was 94%; in assay [11], 96%; in assay [12], 94%. The residual activity in [13] is 138%; in assay [14] it was 77%; in [15] it was 64%; in [16], 64%.
For the molecule `COc1ccc(Cl)cc1NC(=O)Nc1cc(C)nc2ccccc12`, the residual activity in assay [1] was found to be 97%; in assay [2] it was 62%; in [3], 99%; in [4], 82%; in assay [7] it was 96%; in assay [8], 88%. For the same molecule, the residual activity in assay [9] worked out at 80%; in [10], 100%; in assay [11], 91%; in [12], 88%; in [13] it was 43%; in assay [14], 90%. Besides, the residual activity in assay [15] was found to be 80%; in assay [16], 77%.
`COc1ccc2c(c1)c(C1=C(c3c[nH]c4ccccc34)C(=O)NC1=O)cn2CCCN(C)C`: the residual activity in assay [1] was 22%; in [2], 2%; in assay [17], 107%; in assay [13], 32%; in assay [14], 65%; in [15] it was 21%. Further, the residual activity in assay [16] amounted to 80%.
Consider `O=C1NC(=O)C(c2c[nH]c3ccccc23)=C1c1c[nH]c2ccccc12`, for which the residual activity in [1] is 48%; in assay [2], 5%; in [18], 117% (inactive); in assay [17] it was 127%; in [4] it was 71%; in assay [7] it was 98%. The residual activity in [8] stood at 65%; in [9], 99%; in [12], 77%; in assay [13], 39%; in assay [14] it was 73%; in [15] it was 21%.
`N#Cc1c(NC(=O)c2cccc3ccccc23)sc2c1CCCC2`: the residual activity was determined as 91% in [1]; 68% in assay [2]; 93% in [17]; 93% in [5]; 100% in [11]; 66% in [12]. Further, the residual activity was determined as 96% in [13], 85% in [14], 61% in assay [15] and 80% in [16].
Turning to `CCCC(=O)Oc1ccc2[nH]c(C(=O)c3cc4ccccc4[nH]3)cc2c1`, the residual activity was 104% in assay [1]; 91% in assay [2]; 89% (inactive) in [18]; 91% (inactive) in assay [19]; 93% (inactive) in [20]; 90% in assay [3]. For the same molecule, the residual activity in assay [4] was 108%; in assay [5], 102%; in assay [6], 86%; in assay [7] it was 94%; in assay [8], 84%; in [9], 100%. Moreover, the residual activity in [11] turned out to be 108%; in assay [12], 75%; in [13], 84%; in assay [14], 72%; in [15], 65%; in [16], 78%.
Consider `Nc1ncnc2c1c(-c1ccc(Oc3ccccc3)cc1)cn2C1CCCC1`, for which the residual activity in assay [1] was 67%; in assay [2], 45%; in assay [18], 78% (inactive); in assay [17], 99%; in assay [19], 97% (inactive); in [20], 105% (inactive). For the same molecule, the residual activity in assay [3] was 81%; in assay [4] it was 41%; in assay [5], 98%; in assay [6], 61%; in assay [7], 89%; in [8], 64%. For the same molecule, the residual activity is 76% in assay [9]; 44% in [10]; 91% in assay [11]; 63% in assay [12]; 43% in assay [13]; 4% in assay [14]. In addition, the residual activity was determined as 1% in assay [15] and 76% in assay [16].
On to `CCOC(=O)c1c(C)[nH]c(/C=C2\C(=O)Nc3ccccc32)c1C`, for which the residual activity in assay [7] amounted to 90%; in assay [8], 94%; in assay [11], 91%; in assay [12], 99%; in assay [13], 93%; in assay [14] it was 73%. Besides, the residual activity is 64% in assay [15] and 80% in assay [16].
On to `CC(C)(C)c1nc2c3ccc(F)cc3c3c(=O)[nH]ccc3c2[nH]1`, for which the residual activity in assay [1] was determined as 47%; in assay [2] it was 44%; in [3] it was 34%; in assay [4] it was 19%; in [12], 68%; in [14], 10%. In addition, the residual activity in assay [15] was found to be 0%; in [16] it was 30%.
`Nc1nccc(-c2c(-c3ccc(F)cc3)ncn2C2CCNCC2)n1`: the residual activity came out at 74% in [1]; 49% in assay [2]; 34% in assay [3]; 9% in assay [4]; 39% in assay [15].
On to `O=C(Nc1ccc(Cl)cc1)c1ccccc1NCc1ccncc1`, for which the residual activity in [1] was 135%; in assay [20], 120% (inactive); in [7] it was 100%; in assay [8], 99%; in assay [9], 117%; in assay [10] it was 128%. Further, the residual activity in assay [15] was determined as 76%.
In the case of `CCN1/C(=C/C(C)=O)Sc2ccc(OC)cc21`, the residual activity stood at 76% in assay [3]; 77% in assay [4]; 80% in [10]; 81% in assay [14]; 64% in assay [15].
Turning to `O=C1NC(=O)C(c2cn(CCCn3ccnc3)c3ccccc23)=C1Nc1ccccc1`, the residual activity in assay [1] was 23%; in assay [2], 6%; in [5], 107%; in assay [6], 67%; in [8], 75%; in assay [14], 45%. The figures for the residual activity in assay [15] and in assay [16] were 11% and 74%, respectively.
For the molecule `O=S(=O)(c1cccc2cnccc12)N1CCCNCC1`, the residual activity in assay [2] is 25%; in assay [7], 106%; in assay [8] it was 101%.
For `c1ccc(-c2cnc(Nc3ccc(OCCN4CCCC4)cc3)s2)cc1`, the residual activity in [1] was found to be 61%; in assay [2], 52%; in [3] it was 112%; in assay [4], 56%; in assay [7], 105%; in [8], 76%. Further, the results for the residual activity in [13], in assay [14] and in assay [15] were 62%, 68% and 16%, respectively.
On to `COc1ccc(-c2cnc3c(-c4ccsc4)cnn3c2)cc1`, for which the residual activity in [1] was found to be 72%; in assay [2] it was 66%; in assay [7], 99%; in [8] it was 94%; in assay [9], 94%; in assay [13], 94%. Besides, the results for the residual activity in assay [14] and in assay [15] were 71% and 68%, respectively.
Regarding `Fc1ccc(-c2nc3n(c2-c2ccncc2)CCS3)cc1`, the residual activity in assay [1] amounted to 92%; in assay [2] it was 62%; in assay [3] it was 52%; in [4], 20%; in [14], 87%; in [15], 79%. For the same molecule, the residual activity in [16] was 86%.
Consider `O=S(=O)(NCCNC/C=C/c1ccc(Br)cc1)c1cccc2cnccc12`, for which the residual activity turned out to be 13% in assay [1]; 5% in [2]; 55% in [12]; 81% in [13]; 77% in assay [14]; 43% in assay [15].
Consider `Nc1nc(Nc2ccc(S(N)(=O)=O)cc2)nn1C(=O)c1c(F)cccc1F`, for which the residual activity in assay [18] was 105% (inactive); in [17], 115%; in assay [19], 111% (inactive); in assay [20], 105% (inactive); in [3] it was 75%; in [4], 34%. Further, the residual activity in assay [5] was determined as 118%; in assay [8], 17%; in assay [9], 71%; in assay [10] it was 24%; in assay [11], 79%; in assay [12], 34%. Moreover, the residual activity worked out at 50% in assay [14], 9% in [15] and 77% in [16].
